Compounds with a hit are over-represented: about 1.3% of the library has one in this group of screens.
PREPL inhibitor: inhibitors of human prolyl oligopeptidase-like enzyme PREPL | recombinant PREPL, fluorescence polarization activity-based probe | inhibition, % at 5.96 µM | hit rate 0.68% among 320,000 | AID 2751;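 also: 0% = enzyme with DMSO and 100% = wells lacking enzyme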
ZTA counter: ZTA (EBV) inhibition in EBNA-1 counter-screen; ZTA-DNA binding, fluorescence polarization; hit rate 0.15% among 320,000; P03206; inhibition, % at 11 µM; in the data active = inhibition above about 33%
EBNA-1 inh: blocks EBNA-1 binding to DNA; EBNA-1 DNA binding, fluorescence polarization; inhibition, % at 14.8 µM; AID 1950; hit rate 0.34% among 300,000; in the data active = inhibition above about 28%
LYPLA1 counter: LYPLA1 (human) inhibition in PME1 counter-screen; recombinant LYPLA1, FP-Rh probe fluorescence polarization; inhibition, % at 5.9 µM; O75608; hit rate 0.16% among 320,000;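 active = inhibition above the mean of all tested compounds plus 3 SD, set per campaign, cut at about 14% in these data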;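 also: inhibitors block serine hydrolase probe labeling of LYPLA1 so polarization falls; 0% = enzyme with DMSO and 100% = wells lacking LYPLA1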
Target sequence (O75608 whole entry, looked up): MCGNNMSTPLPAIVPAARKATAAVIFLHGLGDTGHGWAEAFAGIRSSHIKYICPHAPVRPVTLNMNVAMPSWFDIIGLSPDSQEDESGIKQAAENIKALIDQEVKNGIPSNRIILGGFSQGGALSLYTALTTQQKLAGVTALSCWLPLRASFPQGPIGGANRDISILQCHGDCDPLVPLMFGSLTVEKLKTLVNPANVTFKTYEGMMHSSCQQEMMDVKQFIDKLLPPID
LYPLA2 inh: blocks human lysophospholipase 2, a PME1 counter-screen | inhibition, % at 5.9 µM | recombinant LYPLA2, FP-Rh probe fluorescence polarization | hit rate 0.38% among 320,000 | O95372;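 active = inhibition above the screen-wide mean plus 3 SD, limit set per campaign, cut at about 26% in these data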;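 also: 0% = LYPLA2 with DMSO and 100% = wells lacking LYPLA2 enzyme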
Target sequence (O95372 whole entry, looked up): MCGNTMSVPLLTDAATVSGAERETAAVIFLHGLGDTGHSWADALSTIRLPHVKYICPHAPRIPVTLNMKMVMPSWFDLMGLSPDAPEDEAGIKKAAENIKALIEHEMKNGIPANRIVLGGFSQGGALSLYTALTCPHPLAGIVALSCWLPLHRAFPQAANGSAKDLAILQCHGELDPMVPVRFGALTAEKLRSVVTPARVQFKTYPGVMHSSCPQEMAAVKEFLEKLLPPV
PREPL confirm: confirmation of human PREPL enzyme inhibitors | shares compounds with PREPL inhibitor | recombinant PREPL, fluorescence polarization activity probe | inhibition, % at 5.96 µM | hit rate 67% among 2,000;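 also: 0% = protein with DMSO and 100% = wells lacking protein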
Active calls of the source: *; x = no result given. Rule as the data show it, unless noted: active = inhibition above about 43%; inactive = the rest.

SMILES	PREPL inhibitor	ZTA counter	EBNA-1 inh	LYPLA1 counter	LYPLA2 inh	PREPL confirm
COc1cc(/C=C2\SC(N3CCC(C)CC3)=NC2=O)ccc1O	44.3*	-0.9	13.0	0.8	7.5	12.2
COc1ccccc1N1CCN(C(=O)CNS(=O)(=O)c2ccc(Br)s2)CC1	7.2	8.4	-14.3	-3.0	-5.1	x
O=C(Nc1ccc(F)cc1)N1CCN(C(=O)C2CCCO2)CC1 (stereo not drawn)	5.9	-5.2	4.2	-2.9	-0.2	x
COc1ccc(CCN2CC(C(=O)NCCN3CCCC3=O)CCC2=O)cc1 (stereo not drawn)	1.1	-18.9	9.4	-2.5	-1.4	x
Cc1cccc(C)c1NC(=O)COC(=O)c1cccc2c1C(=O)c1ccccc1C2=O	1.0	2.0	-8.4	0.9	-6.6	x
NCCSc1c(-c2ccc(Cl)cc2)[nH]c2ccccc12	45.6*	-1.4	-9.1	-7.4	-0.8	39.2
Cc1occc1-c1nnc(SCCCC(=O)c2ccc(F)cc2)n1C	-2.2	-6.7	7.7	0.2	2.2	x
Cc1ccc(NC(=O)CCN2C(=O)c3cccc4cccc(c34)C2=O)cc1	5.3	-10.3	-16.0	2.6	5.2	x
Oc1sc(C=Nc2ccc(F)cc2)c2ccccc12	51.0*	-5.0	-5.8	-2.5	7.8	51.0*
CC1C(=O)N2CCCc3cc(NC(=O)COc4ccccc4)cc1c32 (stereo not drawn)	14.4	14.0	15.4	3.5	-3.9	x
COc1ccc(CC(NC(C)=O)C(=O)NC2CCN(S(=O)(=O)c3ccc(NC(C)=O)cc3)CC2)c(OC)c1 (stereo not drawn)	-9.2	-3.9	2.7	-0.9	-8.4	x
N=c1n(CCN2CCCCC2)c2ccccc2n1CC(O)c1cccc(Br)c1 (stereo not drawn)	41.0	0.4	10.1	2.8	0.7	x
COc1ccccc1/C=C/CN1CCC(Oc2ccc(C(=O)N3CCCC3)cc2)CC1	18.6	-7.8	18.5	3.5	17.1	x
CCOc1ccc(OCC)c(NC(=O)CN2CCN(c3cc(C)ccc3C)CC2)c1	49.7*	-8.2	2.7	2.2	5.0	34.8
COC(=O)/C(C#N)=C/c1c(N2CCN(c3ccc(OC)cc3)CC2)nc2c(C)cccn2c1=O	48.2*	2.6	9.1	4.5	4.2	45.9*
Cc1ccc(-n2c(SCC(=O)N(C)C3CCS(=O)(=O)C3)nc3ccccc3c2=O)c(C)c1 (stereo not drawn)	53.0*	x	x	x	x	-0.1
COc1ccccc1-n1cnnc1SCC(=O)NCC1CCCO1 (stereo not drawn)	2.5	-19.6	4.3	-1.2	-1.4	x
O=c1[nH]c(S)c(/C=C2\C=Nc3ccccc32)s1	11.7	3.9	-6.8	3.9	0.4	x
O=C(NC1CCCCC1)C(c1ccccc1)N(Cc1ccc2c(c1)OCO2)C(=O)c1cnsn1 (stereo not drawn)	45.7*	-14.4	9.7	1.2	5.6	33.0
COc1ccccc1C(=O)Nc1nc2cc3c(cc2s1)OCO3	8.1	4.4	-24.6	2.3	3.2	x
Cc1ccc(SCC(=O)Nc2ccc(N3CCOCC3)cc2)cc1C	44.1*	-6.6	x	4.5	1.9	34.4
CCCCC(=O)Nc1ccc2oc(-c3cccnc3)nc2c1	-17.5	2.6	-7.7	1.9	2.2	x
O=C(Cc1ccccc1)N1CCCC(c2nc(-c3ccc(S(=O)(=O)N4CCCC4)cc3)no2)C1 (stereo not drawn)	0.3	-6.6	-4.0	3.1	10.0	x
N#Cc1cc(C#N)c(SCC(=O)N2CC(=O)Nc3ccccc32)nc1N	46.2*	-0.1	x	-5.0	-5.4	37.9
CCN1CCN(CCCNC(=O)c2ccc(/C=C3/Oc4ccccc4N(Cc4cccc(C)c4)C3=O)cc2)CC1	-90.8	15.0	3.2	-17.8	-28.2	x
SMILES	PREPL inhibitor	ZTA counter	EBNA-1 inh	LYPLA1 counter	LYPLA2 inh	PREPL confirm
CN(c1ccccc1)S(=O)(=O)c1ccc(Cl)c(C(=O)NCc2ccccc2CN2CCCC2)c1	14.9	-2.1	x	-2.2	-1.4	x
CCc1cc(=O)oc2c(C)c(OC(C)C(=O)NC3CC(C)(C)NC(C)(C)C3)ccc12 (stereo not drawn)	48.9*	16.6	-3.1	0.4	4.6	38.3
CCN(CC(=O)NCc1cccs1)C(=O)/C=C/c1ccc(OC)c(OC)c1	-4.9	13.4	-3.0	0.6	0.5	x
COc1ccc(S(=O)(=O)N(C)C[C@H]2Oc3c(NS(=O)(=O)c4ccc(F)cc4)cccc3C(=O)N([C@H](C)CO)C[C@@H]2C)cc1	5.4	x	x	x	x	x
O=C(Cc1ccc(S(=O)(=O)N2CCCC2)s1)N1CCN(c2ccccc2)CC1	-14.9	5.6	4.6	-1.0	0.1	x
O=C(c1ccccc1)c1coc2ccc(O)c(CN3CCOCC3)c12	43.1*	11.7	1.1	-0.4	-1.9	44.4*
CCCN1C(=O)/C(=C/c2ccc(N3CCOCC3)cc2)NC1=S	10.4	-10.5	-10.0	2.6	-6.0	x
C#CCOCCOCCOCCNc1nc(N2CCN(C(=O)CCCCCCCCCCNC(=O)[C@@H](CCSC)n3cc(CCO)nn3)CC2)nc(N2CCN(C(=O)CCCCCCCCCCNC(=O)[C@H](CO)n3cc(CCCCCN)nn3)CC2)n1	48.2*	4.0	-6.3	-0.2	13.7	49.0*
O=c1cc(-c2ccc(O)c(O)c2)oc2cc(O[C@@H]3O[C@H](CO)[C@@H](O)[C@H](O)[C@H]3O)cc(O)c12	73.3*	x	x	x	x	59.8*
COc1ccc(-c2nn(-c3ccccc3)cc2C(=O)NCC2CCCO2)cc1 (stereo not drawn)	2.7	-10.1	-3.1	-4.6	1.3	x
CCOc1cc(CNc2ccc(O)cc2)ccc1OCc1ccc(Cl)cc1Cl	57.1*	1.0	-12.6	4.8	13.9	50.8*
Cc1cc(/C=C2\SC(=Nc3ccc(F)cc3)NC2=O)c(C)n1-c1ccc(S(N)(=O)=O)cc1	54.0*	3.3	-4.4	-15.8	-16.5	53.0*
COc1ccc(C(=O)c2coc3ccc(O)c(CN4CCCCC4)c23)cc1	56.5*	-18.4	2.3	0.1	6.5	58.8*

Assay outcomes (PubChem)
